Measured values: PubChem BioAssay (NCI)
The panel holds about 83,000 compounds, 20% with a hit somewhere; the sample as a whole holds those more often.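 Activity criterion: percent growth below 10, measured after cells in 96-well plates were exposed to a single compound concentration for 48 hours.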 The source made the active and inactive calls.

Test system: HL-60(TB) leukemia
Assay: NCI-60 one-dose screen, 48 h (100 = growth as untreated, 0 = no growth, -100 = all killed)
Details: 10 µM unless noted

| Structure (SMILES) | growth |
| --- | --- |
| Cc1ccc2c(C)c3c(ccc4ccccc43)c[n+]2c1 | 94.4% (inactive) |
| Nc1ncnc(Nc2ccccc2)n1 | 107% (inactive) |
| O=c1[nH]ccc2nc(N3CCC(O)CC3)nc(Nc3ccc(N4CCOCC4)cc3)c12 | 18.9% (inactive) |
| CC(C)Cn1cnc2c(=O)[nH]c(N)nc21 | 63.8% (inactive) |
| N=C1c2nc3n(c2C(=O)c2nc4n(c21)CCCC4)CCCC3 | 96.3% (inactive) |
| CCCC(CCC)Oc1ccc(CCCC2=C(O)c3ccccc3C(=O)C2=O)cc1 | 37.5% (inactive) |
| COc1cc(OC)cc(C2C3=C(COC3=O)Nc3cc(OC)ccc32)c1 (configuration not stated) | 1.71% (active) |
| N#CC(C#N)N=Nc1cc(Cl)ccc1Cl | 85.2% (inactive) |
| Nc1c(Br)cc2c(c1Br)Cc1cc([N+](=O)[O-])ccc1-2 | 69.6% (inactive) |
| Nc1ccc2cc3ccc(N)cc3nc2c1 | 110% (inactive) |
| CCCCCC[C@@H](O)C/C=C\CCCCCCCC(=O)OCCOC | 156% (inactive) |
| COc1ccc2cn3c4ccc(O)cc4[nH]c(=O)c3c2c1 | -7.42% (active) |
| CN(C)c1ncc(C#Cc2c(F)cccc2F)c2ccccc12 | 59.9% (inactive) |
| Cc1c(Cl)cccc1NC(=O)c1sc2nc3c(cc2c1N)CCCC3 | 5.57% (active) |
| CCN(Cc1ccccc1)C1CCN(Cc2cc(Br)ccc2O)CC1 | 50.1% (inactive) |
| COc1ccc(-c2nn(-c3ccc(NC(=O)c4cc(C(F)(F)F)cc(C(F)(F)F)c4)cc3)cc2-c2ccncc2)cc1Cl | 73.6% (inactive) |
| CCCCCCCCCCCCCCCCOc1ccc(C)cc1 | 134% (inactive) |
| FC(F)(F)c1cn(CC2CNC2)c2ncnc(Cl)c12 | 73.5% (inactive) |
| O=C(NC1CC1)c1ccc(-c2nc3ccc4[nH]ncc4c3c3c2CCCC3)cc1 | 28.6% (inactive) |
| COc1cc2c3cc1Oc1c(OC)c(OC)cc4c1C(Cc1ccc(O)c(c1)Oc1ccc(cc1)CC3N(C)CC2)N(C)CC4 (configuration not stated) | -32.4% (active) |
| COC(=O)c1c2c(c(C)[n+]([O-])c1C)C(=O)C=C(NCc1ccc(F)c(Cl)c1)C2=O | -28.9% (active) |
| CCOC(=O)c1cc2c(n1Cc1cccc(OC)c1)-c1oncc1CCC2 | 7.26% (active) |
| COc1ccc(-c2cc(-c3ccc(N(C)C)cc3)nc(NC(=O)c3cccnc3)n2)cc1 | 109% (inactive) |
| Cc1ccc(-c2n[nH]c(=O)c3noc(-c4ccc(C)cc4)c23)cc1 | 6.11% (active) |
| N#Cc1ccccc1C#Cc1ccccc1C#Cc1ccc(OCCCCCCOc2ccc(C#Cc3ccccc3C#Cc3ccccc3C#N)cc2)cc1 | 99.7% (inactive) |
| COc1cc2nc(Nc3ccc(F)cc3)nc(N)c2cc1OC | 79.4% (inactive) |
| CNC(=O)c1cc(Oc2ccc(NC(=O)c3nc(S(C)(=O)=O)sc3-c3ccc(F)cc3)cc2)ccn1 | 27.2% (inactive) |
